Bioassay records as filed in PubChem BioAssay.
The entries come from a sample that favours hits as a whole.
CHX counter: Cycloheximide Counterscreen for Small Molecule Inhibitors of Shiga Toxin; 300,000 compounds, 12% hits; AID 2314, 2010; cell reporter, cycloheximide protein synthesis inhibition counterscreen; max response, %; in the data active means max response mostly above about 13%, no sharp cut-off; inactive means mostly below about 14%; further: read at 38.3 µM for the half of the compounds with a filed dose
Lassa entry inh: qHTS for Inhibitors of binding or entry into cells for Lassa Virus. Lassa virus pseudotype entry inhibition, cell reporter. Potency, µM (top dose mostly 37.9 µM), hits mostly inhibitors. 300,000 compounds, 1.2% hits. AID 540256, 2011; calls by dose curve; tested in HEK293 cells; further: nearly all actives have a fitted effect of over 50% in size
Marburg entry inh: qHTS for inhibitors of binding or entry into cells for Marburg Virus | Marburg virus pseudotyped entry inhibition, cell reporter | Potency, µM (series often up to 37.8 µM), hits mostly inhibitors | 300,000 compounds, 1.8% hits; calls by dose curve; tested in HEK293 cells
Vaccinia mCherry: qHTS for Stage-Specific Inhibitors of Vaccinia Orthopoxvirus: mCherry Reporter Primary qHTS | Vaccinia virus mCherry reporter infection, fluorescence | Potency, µM (top dose mostly 36.5 µM), hits mostly inhibitors | 310,000 compounds, 0.63% hits | AID 720579, 2013; calls by dose curve; tested in A549 cells; further: nearly all actives have a fitted effect of over 35% in size
Vaccinia Venus: qHTS for Stage-Specific Inhibitors of Vaccinia Orthopoxvirus: Venus Reporter Primary qHTS | 330,000 compounds, 0.46% hits | Vaccinia virus Venus reporter expression, fluorescence | AID 720580, 2013 | Potency, µM (top dose mostly 36.5 µM), most hits filed as inhibitors; calls by dose curve; tested in A549 cells; further: nearly all actives have a fitted effect of over 30% in size
Shiga inhibitor: A qHTS for Small Molecule Inhibitors of Shiga Toxin. Vero cells, Shiga toxin protein synthesis inhibition reporter. inhibition, % at 38.7 µM. 290,000 compounds, 9.2% hits; in the data active means inhibition mostly above about 28%, no sharp cut-off; inactive means mostly below about 43%
HeLa G2M arrest: Cell cycle validation with wells to cells screening paradigm; shares compounds with Marburg entry inh; 25 compounds, 60% hits; Potency, µM, usual class: inhibitors; HeLa cell cycle G2/M arrest, Hoechst DNA content imaging
WI-38 tox: High Content Assay for Compounds that inhibit the Assembly of the Perinucleolar Compartment: WI-38 Cytotoxicity | shares compounds with Marburg entry inh | WI-38 normal lung fibroblasts, ATPLite luminescence ATP viability, 24 h | Potency, µM (titrated, usually from 46.1 µM), actives largely listed as inhibitors | 120 tested, under 10 active
PNC inh conf: High Content Assay for Compounds that inhibit the Assembly of the Perinucleolar Compartment: Confirmation of PNC Inhibition | shares compounds with Marburg entry inh | PC3M PTB-GFP, PNC prevalence imaging, 16 h | Potency, µM (doses to about 46.1 µM), usual class: inhibitors | 120 compounds, 50% hits | AID 2730, 2010
PC3M casp3-7: High Content Assay for Compounds that inhibit the Assembly of the Perinucleolar Compartment: PC3M Caspase 3/7 Activation | shares compounds with Marburg entry inh | PC3M-GFP caspase 3/7 activation, luminescence, 24 h | activity change, positive = activation, % at 46.1 µM | 120 tested, under 10 active | AID 2731, 2010
A number is an active result; - = inactive; ? = inconclusive; . = no result shown; ! = a repeat was not active; [ ] = another dose, or the depositor's remark. Unless noted, the call rests on the fitted dose curve; in most records, active means well fitted curve in the direction sought with a large enough effect; inconclusive means small, poorly fitted or top-dose-only effect, or another doubt; inactive means no such curve, though single readings can be large; an effect the other way counts as inactive or inconclusive.

SMILES | CHX counter | Lassa entry inh | Marburg entry inh | Vaccinia mCherry | Vaccinia Venus | Shiga inhibitor | WI-38 tox | PNC inh conf | PC3M casp3-7 | others
Cc1cc(C(=O)CSc2nnc(-c3ccc(Cl)cc3)n2C)c(C)n1CC1CCCO1 (centres undefined) | - | - | - | - | - | - | . | . | .
COc1ccccc1C(=O)Nc1ccc2oc(-c3cccc(Cl)c3Cl)nc2c1 | . | - | . | - | - | . | . | . | .
CNS(=O)(=O)c1cccc(C(=O)Nc2cccc(Cl)c2)c1 | 35 | - | - | - | - | - | - | ? | -
CCCSc1cc(N2CCN(C)CC2)nc(-c2ccc(OC)cc2)n1 | - | ? | ? | . | ? | - | - | ? | -
N=c1c2c(-c3ccccc3)c(-c3ccccc3)n(Cc3ccco3)c2ncn1CCCn1ccnc1 | - | 11µM | 3.5µM | - | ? | - | - | 25µM | -
O=[N+]([O-])c1cc(Cl)c(O)c2ncccc12 | - | ? | ? | ? | ? | - | . | . | .
Cc1ccc(S(=O)(=O)NCc2nc(-c3cccc(C)c3)no2)cc1 | . | - | - | - | - | . | . | . | .
CC1=NC(=O)C(N=Nc2ccccc2C(=O)O)N1c1ccccc1 (centres undefined) | - | - | - | - | - | - | . | . | .
Cc1cc(C)c2c(NC(=O)c3ccccc3Cl)c(C(=O)NCc3ccc(Cl)cc3)sc2n1 | . | ? | ? | - | ? | . | . | . | .
CN1c2ccccc2C(C)(C)C12CC(c1ccc(Cl)c(S(=O)(=O)N3CCCC3)c1)=NO2 (centres undefined) | - | - | - | . | . | - | - | 4µM | -
Cc1c(NC(=O)COC(=O)c2cc(-c3ccc(-c4ccccc4)cc3)nc3ccccc23)c(=O)n(-c2ccccc2)n1C | 57 | 0.89µM | 0.58µM | ? | - | 84 | 7.9µM | 2µM | -
CN1CCN(c2cc([N+](=O)[O-])ccc2Cl)CC1 | - | - | - | . | . | - | . | . | .
CCCCCCCCCCCCCCCCCC(=O)NCC(COP(=O)([O-])OCC[N+](C)(C)C)OCC (centres undefined) | . | ? | 20µM | . | . | . | . | . | . | HeLa G2M arrest=?
Cc1sc2ncn(CC(=O)NCCCN3CC(C)CC(C)C3)c(=O)c2c1S(=O)(=O)N1CC(C)CC(C)C1 (centres undefined) | - | ? | ? | - | - | - | . | . | .
CC(=O)c1c(C)[nH]c(C(=O)OCC(=O)c2c(N)n(C)c(=O)n(C)c2=O)c1C | - | . | . | . | . | - | . | . | .
O=C(CNC(=O)c1ccccc1)N/N=C/c1cccs1 | - | - | - | - | - | - | . | . | .
COC(=O)Nc1nc2ccc(C(=O)c3cccs3)cc2[nH]1 | . | ? | 0.16µM! | ? | ? | . | . | . | . | HeLa G2M arrest=0.071
Cc1ccc(NC(=O)CSc2nc(C)cc(C)c2C(=O)Nc2cccc(C)c2)cc1 | . | - | - | - | - | . | . | . | .
COc1ccc(/C=C/C(=O)OCC(=O)Nc2ccc(Cl)c(S(=O)(=O)N(C)C)c2)cc1OC | - | - | - | - | - | - | - | - | -
COc1cccc(NC(=O)Nc2cccc(-c3cn4cccnc4n3)c2)c1 | . | - | - | - | - | . | . | . | .
CCOC(=O)c1c(NC(=O)c2c(-c3ccccc3)noc2C)sc(C)c1-c1ccccc1 | - | ? | 0.13µM | . | - | - | - | 1.6µM | -
CCOC(=O)c1c(S(=O)(=O)NCC(=O)N2CCN(c3ccccc3)CC2)c(C)n(C)c1C | - | - | . | - | - | - | . | . | .
COc1cc(CNc2ccc(O)cc2)cc(Br)c1OCc1ccccc1 | - | . | . | - | - | - | . | . | .
C=CCOc1cccc(C2/C(=C(\O)c3ccc4c(c3)OCCO4)C(=O)C(=O)N2Cc2cccnc2)c1 (centres undefined) | - | - | - | - | - | - | . | . | .
Cc1ccc(OCCn2cc(C(=S)N3CCCC3)c3ccccc32)cc1C | - | 2.8µM | 3.2µM | 4µM | - | - | - | 7.9µM | -
Cc1ccc(-n2cnc(=O)c3cccnc32)cc1 | - | - | - | . | . | - | . | . | .
Cc1c(NC(=O)CSc2nnc3c4ccccc4n(CCc4ccccc4)c3n2)c(=O)n(-c2ccccc2)n1C | - | 0.63µM | ? | . | ? | - | - | 8.9µM | -
